# Screens (PubChem)
# Most compounds without a hit are left out; they make up all but 11% or so of the library.
# 3T3 cytotox = cytotoxic compounds in NIH 3T3 cells | Potency, µM (series often up to 96.7 µM), for the others: at the top dose activity change, negative = cytotoxicity, actives largely listed as inhibitors | hit rate 4.3% among 94,000 | NIH 3T3 viability, CellTiter-Glo ATP luminescence, 48-72 h; also: % is scaled to controls: 0 for no effect and ±100 for the full control effect; nearly all actives have a fitted effect of over 55% in size
#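 ATP-dependent luminescence (CellTiter-Glo) served as the viability signal for NIH 3T3 cells treated with compound for 48 or 72 hr at 37 °C.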
# FLuc inh = Photinus pyralis luciferase inhibition | P08659 | purified P. pyralis luciferase, luminescence, biochemical | Potency, µM (highest dose often 115 µM), hits mostly inhibitors | hit rate 2.5% among 76,000; also: % is scaled to controls: 0 for no effect and ±100 for the full control effect; nearly all actives have a fitted effect of over 65% in size
#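 Luminescence read by CCD imaging after purified firefly luciferase (10nM final) was added to substrate buffer holding 10uM D-luciferin and 10uM ATP, pH 7.5, pre-dosed with compound.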
# HEK cytotox = cytotoxic compounds in HEK 293 cells; HEK 293 viability, ATP luminescence (CellTiter-Glo), 48-72 h; Potency, µM (doses to about 115 µM), for the others: top-dose activity change, negative = cytotoxicity, actives largely listed as inhibitors; hit rate 6.6% among 94,000; AID 1345083; also: % is scaled to controls: 0 for no effect and ±100 for the full control effect; nearly all actives have a fitted effect of over 60% in size
#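 HEK 293 seeded at 250 cells/well receive compound via pintool. After 48 or 72 hr at 37 degree Celsius, 5% CO2 and 95% humidity, CellTiter-Glo is dispensed and luminescence read following 10 min at room temperature.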
# hNpr1 antagonist = blocks ANP-stimulated signaling of human Npr1 receptor | hit rate 1.6% among 76,000 | HEK293 hNpr1 GloSensor cGMP, ANP-stimulated luminescence | Potency, µM (series often up to 46.3 µM), for the others: at the top dose activity change, negative = inhibition, usual class: inhibitors | P16066; calls by dose curve; also: % is scaled to controls: 0 for no effect and ±100 for the full control effect; nearly all actives have a fitted effect of over 60% in size
# Target sequence (P16066 whole entry, looked up): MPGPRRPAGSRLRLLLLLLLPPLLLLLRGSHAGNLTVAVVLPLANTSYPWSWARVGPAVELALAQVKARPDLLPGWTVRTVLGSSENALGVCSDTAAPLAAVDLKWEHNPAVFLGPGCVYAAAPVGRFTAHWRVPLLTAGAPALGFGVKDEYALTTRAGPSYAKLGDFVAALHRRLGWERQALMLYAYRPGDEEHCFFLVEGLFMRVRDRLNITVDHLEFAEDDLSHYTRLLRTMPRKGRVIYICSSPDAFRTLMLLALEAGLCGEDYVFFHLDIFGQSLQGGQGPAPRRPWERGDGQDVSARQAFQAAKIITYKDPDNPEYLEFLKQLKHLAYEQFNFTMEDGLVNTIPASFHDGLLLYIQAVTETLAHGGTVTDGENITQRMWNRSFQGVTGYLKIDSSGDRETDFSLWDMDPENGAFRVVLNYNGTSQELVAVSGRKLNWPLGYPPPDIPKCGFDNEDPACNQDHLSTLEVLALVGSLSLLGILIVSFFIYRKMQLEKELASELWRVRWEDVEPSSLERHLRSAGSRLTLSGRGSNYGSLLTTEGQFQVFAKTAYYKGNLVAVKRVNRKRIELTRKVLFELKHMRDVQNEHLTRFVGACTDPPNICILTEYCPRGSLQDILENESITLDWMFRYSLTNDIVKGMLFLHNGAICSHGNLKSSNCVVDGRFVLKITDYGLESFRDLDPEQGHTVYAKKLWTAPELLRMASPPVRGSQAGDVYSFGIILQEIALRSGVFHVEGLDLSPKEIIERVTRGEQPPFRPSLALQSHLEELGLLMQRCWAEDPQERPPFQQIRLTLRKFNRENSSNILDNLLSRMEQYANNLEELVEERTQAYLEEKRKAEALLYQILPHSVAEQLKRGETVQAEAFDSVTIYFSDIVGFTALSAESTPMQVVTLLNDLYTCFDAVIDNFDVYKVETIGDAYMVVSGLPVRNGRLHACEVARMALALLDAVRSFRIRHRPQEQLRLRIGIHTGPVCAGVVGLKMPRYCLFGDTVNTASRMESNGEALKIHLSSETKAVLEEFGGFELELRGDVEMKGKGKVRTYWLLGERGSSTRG
#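 HEK293 cells stably expressing human Npr1 and cGMP GloSensor pGS-40F, loaded 2 h with 2% GloSensor reagent, given compound 30 min at room temperature. Luminescence read before and 20 min after 0.1 nM hNppA.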
# NPR1 antag cnf = confirmation of human Npr1 natriuretic peptide receptor antagonists. HEK293 hNpr1 cGMP GloSensor luminescence, ANP-stimulated. hit rate 76% among 1,400. shares compounds with hNpr1 antagonist. Potency, µM (series often up to 57.6 µM), for inactives: top-dose activity change, negative = inhibition, actives largely listed as inhibitors. AID 1347044; calls by dose curve; also: nearly all actives have a fitted effect of over 70% in size
# NPR2 antag = selectivity test of Npr1 antagonists against human Npr2; shares compounds with hNpr1 antagonist; HEK293 hNpr2 GloSensor cGMP luminescence, CNP-stimulated; Potency, µM (titrated, usually from 57.6 µM), for inactives: top-dose activity change, negative = inhibition, most hits filed as inhibitors; hit rate 67% among 1,400; AID 1347046; calls by dose curve; also: nearly all actives have a fitted effect of over 70% in size
# FLuc counter = FLuc enzyme inhibition, Npr1 counter-screen; shares compounds with hNpr1 antagonist; AID 1347047; purified FLuc enzyme, luminescence, Km substrate; Potency, µM (highest dose often 57.6 µM), without a hit: top-dose activity change, negative = inhibition, actives largely listed as inhibitors; hit rate 0.7% among 1,400; also: 0% is about no effect
# GloSensor cGMP = counter-screen for Npr1 antagonists: GloSensor control cell line. shares compounds with hNpr1 antagonist. HEK293 GloSensor cGMP, SNP-stimulated, luminescence. Potency, µM (doses to about 57.6 µM), for inactives: at the top dose activity change, negative = inhibition, most hits filed as inhibitors. hit rate 69% among 1,400. AID 1347051; calls by dose curve; also: % is scaled to controls: 0 for no effect and ±100 for the full control effect; nearly all actives have a fitted effect of over 70% in size
# The depositor's hits bear a star; i = inactive; ? = inconclusive; / = no result given; [ ] = dose if it differs, or a comment. Unless noted, calls follow the shape of the dose curve; as a rule, active = well fitted curve in the direction sought with a large enough effect; inconclusive = small, poorly fitted or top-dose-only effect, or another doubt; inactive = no such curve, though single readings can be large; an effect the other way counts as inactive or inconclusive. Potency is read from the fitted curve at half-maximal effect.
SMILES,3T3 cytotox,FLuc inh,HEK cytotox,hNpr1 antagonist,NPR1 antag cnf,NPR2 antag,FLuc counter,GloSensor cGMP
COc1ccc2c(c1)OC[C@@H]1CN(C)C(=O)CCN(C(=O)OCC(C)C)[C@H]21,?,/,-10%,/,/,/,/,/
C[S+](=O)([O-])NCCn1ccc2cc(OC3CCN(c4ncc(F)cn4)CC3)cnc21,?,i,?,22µM*,20µM*,28µM*,-1%[86.2 µM],22µM*
CCOc1ccccc1C1NC(=O)N(CC(=O)Nc2cccc(C(C)C)c2)C2=C1C(=O)OC2 (centres undefined),?,i,?,?,?,?,-1%,?
O=C(c1cccc(Cl)c1)N1CCC(C(=O)N2CCCC2c2nc3ccncc3[nH]2)CC1 (centres undefined),-7%,/,i,/,/,/,/,/
CCCCn1c(=O)c(C(=O)N2CCN(C(=O)c3ccc(F)cc3)CC2)nc2cccnc21,1%,/,i,/,/,/,/,/
Cc1nc(N2CCC(NC(=O)CC3CCCCC3)CC2)cc(C(F)(F)F)n1,-36%,i,-20%,0%,/,/,/,/
O=C(NC1CCCCC1)O[C@@H]1CO[C@H]2[C@@H]1OC[C@@H]2Nc1nccc(-c2cccs2)n1,112µM*,i,?,10µM*,5µM*,7.9µM*,4%[86.2 µM],7µM*
CCN(CC)C(=O)N1CC(Oc2ccc(-c3noc(COC)n3)cc2)C1,?,i,?,10µM*,9.7µM*,8.6µM*,3%,6.9µM*
CC(=O)N1CCc2cc(S(=O)(=O)NCCCC(=O)N3CCC(CCOc4ccccc4)C3)ccc21 (centres undefined),?,i,?,5.6µM*,5.4µM*,6.1µM*,7%,4.8µM*
O=C1NCCCCCCN(Cc2cccc(F)c2)[C@H]2C[C@H](C(=O)N3CCc4ccccc4C3)C[C@@H]12,40µM*,i,25µM*,16µM*,?,?,0%,-13%
COCCN1C(=O)CCc2cc(NC(=O)c3ccccc3C)ccc21,-13%,i,-9%,0%,/,/,/,/
CCC(O)c1cc2n(n1)CCN(C(=O)c1ccc(-c3ccccc3)n1C)C2 (centres undefined),?,i,32µM*,16µM*,24µM*,24µM*,-2%,24µM*
Cn1nccc1-c1ncc2c(n1)OCCN(Cc1ccc(F)cc1F)C2=O,?,i,?,35µM*,35µM*,35µM*,5%[86.2 µM],40µM*
Cc1nc(N2CCC(NC(=O)Cc3ccccc3Cl)CC2)cc(C(F)(F)F)n1,?,i,?,10µM*,19µM*,17µM*,2%,11µM*
COc1cccc(CC(=O)NCc2nnc3cc(-c4nc(C5CC5)no4)ccn23)c1,4%,i,-6%,?,/,/,/,/
COc1cccc(CN2CCC(Oc3ccccc3-c3nc(-c4ccncc4)no3)C2)c1 (centres undefined),25µM*,i,?,?,?,?,?,0%
O=C(c1cccc(F)c1)N1CCN(c2cc(-c3ccc(Cl)cc3)[nH]n2)CC1,?,i,?,?,24µM*,?,-5%,?
O=C(NCC(F)(F)F)c1nc2sccn2c1-c1cccnc1,?,/,-10%[172 µM],/,/,/,/,/
CCn1c2c(c(=O)n1-c1ccccc1)CCN(C(=O)c1ccc(Oc3ccccc3)cc1)C2,?,i,?,8.9µM*,8.6µM*,11µM*,0%,7.7µM*
Cn1ncc2c(C(=O)NC(C)(C)C)cc(-c3ccccc3C(F)(F)F)nc21,-29%,/,?,/,/,/,/,/
CCOc1cccc(NC(=O)c2cc(-c3ccc(C(F)(F)F)cc3)nc3c2cnn3C)c1,?,/,-23%,/,/,/,/,/
